In all, about 92,000 compounds went through this assay and about 1,200 (1.3%) were called active.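 How the source made its calls: active means activation above the mean of all tested compounds plus 3 SD (cut at about 9.5% in these data); inactive means the rest.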 This excerpt belongs to a sample that is enriched for actives.
Experiment: TTR transcription activators in neuroblastoma reporter cells, primary screen, cell-based, luminescence, SH-SY5Y, TTR promoter Gaussia luciferase (AID 1117267);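 further: cells exposed to compounds for one day before reading; 0% = median of all test compound wells on the plate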
Settings: at 16.7 µM, hits give high values, 100% = recombinant luciferase protein wells

SMILES	activation
COc1ccc(C2c3ccc(O)cc3Oc3ncn(CCCO)c(=N)c32)cc1OC (stereo unspecified)	9.86% (active)
C#CCOCCOCCOCCNc1nc(N2CCOCC2)nc(N2CCN(C(=O)[C@H](Cc3ccc(O)cc3)n3cc(CCO)nn3)CC2)n1	-0.17% (inactive)
CC(C)(C)C1CCC(OC(=O)CCC(=O)Nc2ccccc2)CC1 (stereo unspecified)	20.6% (active)
CC(=O)Nc1ccc(C(=O)Nc2nc(-c3cc(C)n(Cc4ccccc4)c3C)cs2)cc1	-0.51% (inactive)
c1ccc(-c2c[nH]c(-c3ccccc3)c2)cc1	-1.9% (inactive)
O=C(N=C1SC2CS(=O)(=O)CC2N1Cc1ccccc1)c1ccccc1 (stereo unspecified)	1.31% (inactive)
COc1ccc(CCOC(=O)CNC(=O)c2ccc(Cl)cc2Cl)cc1	-0.5% (inactive)
COc1ccc(NC(=O)CCNC(=O)Cn2cnc3sc4c(c3c2=O)CCCC4)cc1OC	-1.59% (inactive)
CCOC(=O)c1c(-c2ccccc2)oc2ccc(OCC(N)=O)cc12	10% (active)
COc1ccc(S(=O)(=O)NCC(=O)NCc2cc(=O)n(C)c(=O)n2C)cc1F	53.5% (active)
C=CCN(C(=O)Nc1ccc2c(c1)nc(C)n2C)c1ccccc1	5.19% (inactive)
CCC(C)C(=O)Nc1ccccc1N1CCN(c2ccc(F)cc2)CC1 (stereo unspecified)	1.32% (inactive)
Cc1cc(C)c(C#N)c(N2CCC(C(N)=O)CC2)n1	14.3% (active)
COc1cc(C(=O)NNC(=O)CN2C(=O)NC3(CCCC3)C2=O)cc(OC)c1OC	-1.23% (inactive)
C=CCN1C(=O)C2(OCCCO2)c2cccc(Cl)c21	0.94% (inactive)
Cc1nc(Nc2ccc3c(c2)OCCO3)c2nnn(Cc3ccccc3Cl)c2n1	11.8% (active)
O=C(CCc1nnc(CCCCc2ccccc2)o1)NC(c1cccnc1)C(F)(F)F (stereo unspecified)	-0.47% (inactive)
O=C(Nc1ccccc1C(=O)N1CCCCCC1)c1ccccc1Cl	21.4% (active)
Cn1c(=O)c2c(ncn2CC(=O)N2CCN(c3ccccc3)CC2)n(C)c1=O	3.74% (inactive)
CCc1cc2c(NC(Cc3ccccc3)C(=O)O)ncnc2s1 (stereo unspecified)	0.89% (inactive)
COc1ccc(CCNC(=O)COc2ccc3c(c2)OCO3)cc1	-1.39% (inactive)
CCCOC1CCCN(Cc2cn(C)nc2-c2ccccc2F)C1 (stereo unspecified)	0.85% (inactive)
Cn1c2ccccc2c(=O)c2c(=O)n(Cc3ccco3)c(COc3ccccc3)nc21	-1.02% (inactive)
O=C(O)CSc1nccc2ccccc12	-2.92% (inactive)

SMILES	activation
CCN(C(=O)CN1C(=O)/C(=C/c2ccc(F)cc2)SC1=S)C1CCS(=O)(=O)C1 (stereo unspecified)	1.08% (inactive)
CC(C)Cn1c(N)c(C(=O)COC(=O)C2CCCN2C(=O)c2cccs2)c(=O)n(C)c1=O (stereo unspecified)	-0.78% (inactive)
O=c1c2c3c(sc2n(CCN2CCCC2)c(=O)n1Cc1ccccc1)CCCCC3	1.57% (inactive)
Cc1ccc(SCC(=O)c2sc(-c3ccccc3)nc2C)cc1	4.57% (inactive)
O=C(NCc1ccccc1)C(c1cccnc1)N(C(=O)c1csnn1)c1ccc(F)cc1 (stereo unspecified)	4.37% (inactive)
Cc1cccc(C)c1NC(=O)CN1C(=O)C(C)Oc2ccccc21 (stereo unspecified)	15.3% (active)
O=S1(=O)CCOC[C@H](CC2CCCCC2)N1Cc1ccc(F)cc1	0.81% (inactive)
COc1ccc(C(=O)C(C)OC(=O)c2cccc(S(=O)(=O)Nc3c(C)n(C)n(-c4ccccc4)c3=O)c2)cc1 (stereo unspecified)	0.13% (inactive)
CCC(C)[C@H]1COCCS(=O)(=O)N1Cc1ccc(C)cc1 (stereo partly specified)	1.12% (inactive)
CC(C)(C)OC(=O)N/N=C/c1cn(-c2ccccc2)nc1-c1cccnc1	-1.28% (inactive)
C(=N\n1cnnc1)/c1cccnc1	9.82% (active)
OC(c1ccc(F)cc1)c1ncc(-c2cccc(C(F)(F)F)c2)[nH]1 (stereo unspecified)	1.67% (inactive)
COC(=O)[C@]12C[C@H](CC(=O)NCc3cccc4ccccc34)C(=O)N(CCc3ccc(OC)c(OC)c3)C1=C[C@H](C1CCCC1)O[C@@H]2C	-1.86% (inactive)
CC(NC(=O)C(C)(C)C)C(c1cccs1)N1CCN(Cc2ccccc2)CC1 (stereo unspecified)	-0.04% (inactive)
Nc1nc(SCC(=O)Nc2ccc(Cl)c([N+](=O)[O-])c2)n[nH]1	9.76% (active)
Cc1cccc(NC(=O)Nc2nnc(-c3ccccc3)o2)c1	-2.14% (inactive)
O=C(CCc1n[nH]c(=O)[nH]c1=O)N/N=C/c1ccc(Br)o1	3.17% (inactive)
Cc1nn(C)cc1S(=O)(=O)N1CCN(c2ccc(F)cc2)CC1	5.22% (inactive)
CCOc1ccc(-c2cc(C(=O)N/N=C/c3ccc(O)cc3)c3ccccc3n2)cc1	-0.07% (inactive)
CCOC(=O)Cc1csc(NC(=O)COc2ccc3c(C)cc(=O)oc3c2)n1	-0.4% (inactive)
O=C(NNC(=O)c1ccc(-n2cncn2)c([N+](=O)[O-])c1)c1ccccc1	-1.38% (inactive)
Cc1ccc(-c2cc(C(F)(F)F)n3ncc(C(=O)N4CCCCC4c4cccnc4)c3n2)cc1 (stereo unspecified)	0.13% (inactive)
CSc1sc(C(=O)NNC(=O)c2ccc(Cl)cc2)c2c1C=CCC2	-0.42% (inactive)
O=C(NC(=O)c1ccccc1N1CCCCC1)Nc1ccc(Br)cc1	22.9% (active)

SMILES	activation
CCC(C(=O)NCc1ccccc1)n1c(Cc2cc(F)cc(F)c2)nc2ccccc21 (stereo unspecified)	-1.34% (inactive)
Cc1cc(C)n2ncc(C(=O)Nc3ccc4c(c3)OCCO4)c2n1	2.76% (inactive)
NC(=O)c1oc2ccccc2c1NC(=O)CS(=O)(=O)c1ccccc1	-0.61% (inactive)
CCOC(=O)c1c(C)oc2ccc(OCC(=O)N(CC)CC)cc12	0.72% (inactive)
COc1c(C)cc(C(O)c2ncc(-c3cccc(C(F)(F)F)c3)[nH]2)cc1C (stereo unspecified)	-1.28% (inactive)
O=C(CN1C(=O)COc2ccccc21)Nc1ccc(F)cc1	2.98% (inactive)
COc1ccc(C(=O)N2CCCC(C(=O)c3ccccc3OC)C2)cc1OC (stereo unspecified)	-0.18% (inactive)
O=C(COC(=O)c1cc(S(=O)(=O)N2CCCCC2)ccc1Cl)NCc1ccco1	2.03% (inactive)
O=C1CN(C(=O)COC(=O)C2CC(=O)N(Cc3ccco3)C2)c2ccccc2N1 (stereo unspecified)	12.4% (active)
COc1ccc(CCNC(=O)C(Sc2ccccn2)c2ccccc2)cc1OC (stereo unspecified)	1% (inactive)
COC(=O)c1sc(N)c(C(=O)OC)c1COC(=O)CNS(=O)(=O)c1ccc(C)cc1	-1.81% (inactive)
CCOC(=O)[C@H]1[C@H]2COc3ccc(OC)cc3[C@@H]2N2C(=O)c3ccc(F)cc3NC(=O)[C@@]12C	1.68% (inactive)
CC(C)NC(=O)c1ccc(Sc2ccccc2)c([N+](=O)[O-])c1	14.4% (active)
O=C(NNC1=NCCC1)c1cccc(S(=O)(=O)N2CCCCC2)c1	12% (active)
COC(=O)[C@@]12C[C@@H](CC(=O)N3CCCCC3)C(=O)N(Cc3ccc4c(c3)OCO4)C1=CCC(C)(C)C2	-2.52% (inactive)
O=C(NNC(=O)c1cc(S(=O)(=O)N2CCCCC2)ccc1Cl)c1ccccc1O	11.9% (active)
CCOC(=O)c1c(NC(=S)Nc2ccccc2C)sc2c1CCC2	1.24% (inactive)
CCOC(=O)CCc1c(C)c2ccc(OCc3nn[nH]n3)c(C)c2oc1=O	3.81% (inactive)
O=C(CS(=O)(=O)c1ccccc1)Nc1ccc(S(=O)(=O)Nc2ccccn2)cc1	11.2% (active)
Cc1ccc2c(c1)N(CC(=O)N1CCCc3ccccc31)C(=O)C(C)O2 (stereo unspecified)	-0.78% (inactive)
Cc1cc(C)c2nc3nc(C)cc(C)c3c(N)c2c1	13.6% (active)
O=C(Cn1cnc2ccccc21)Nc1ccccc1-c1ccccc1	-1.54% (inactive)
Cc1ccc(C(=O)NCCNC(=O)c2cnccn2)cc1	-0.47% (inactive)
Cc1ccc(C(=O)Nc2c(C#N)c(C)c(C)n2Cc2ccccc2)cc1	0.67% (inactive)

SMILES	activation
CCc1ccccc1NC(=O)Cc1cn(C)c2ccccc12	4% (inactive)
O=C1CN(C(=O)COc2c(Cl)cccc2Cl)c2ccccc2N1	-1.21% (inactive)
Cn1nc(-c2ccccc2)c2cc([N+](=O)[O-])ccc21	2.37% (inactive)
CCOC(=O)COc1ccc([N+](=O)[O-])cc1	0.43% (inactive)
COc1cccc(/C=C2\SC(=N)N(c3ccc(F)cc3)C2=O)c1	3.96% (inactive)
CCCNC(=O)c1onc(CSc2ccc(F)cc2)c1C(=O)NC(C)C	-2.47% (inactive)
O=S(=O)(Cc1ccccc1)c1nc2ccccc2n1Cc1ccccn1	-0.52% (inactive)
NC(=O)C1(Nc2ccccc2Cl)CCCC1	-2.76% (inactive)
CC1Cc2ccccc2N1S(=O)(=O)c1cccc(C(=O)OCC(=O)N2CCOCC2)c1 (stereo unspecified)	2.01% (inactive)
O=C(NNS(=O)(=O)c1ccccc1)c1cnn(-c2ccc(Cl)cc2)c1C(F)(F)F	-0.1% (inactive)
O=C1CCN(CCc2ccccc2)CCN1CCOc1ccccc1	0.26% (inactive)
COc1ccc(-c2cc3ccc(OCc4nn[nH]n4)cc3oc2=O)cc1	0.67% (inactive)
CCOc1ccc(CN2CCN(Cc3ccon3)CC2CCO)cc1 (stereo unspecified)	7.67% (inactive)
COc1cccc(C2CC(c3cccs3)=NN2C(=O)CSC2=NCCS2)c1OC (stereo unspecified)	-2.03% (inactive)
CN(CCc1ccccc1)C(=O)c1cccc(NC(=O)Cc2cccc(NC(=O)C3CCCN(C(=O)CCc4ccccc4)C3)c2)c1 (stereo unspecified)	-4.56% (inactive)
N#Cc1c(N2CCCCC2)nc(N)c2c(N)nc(SCC(=O)O)cc12	0.31% (inactive)
O=S(=O)(NCCCN1CCOCC1)c1ccc(F)c(Cl)c1	14.3% (active)
Cc1nc(Cl)cc(N/N=C/c2ccccc2)n1	-2.14% (inactive)
Cc1ccc(CN2CCCOCCS2(=O)=O)cc1	11.7% (active)
O=C(CCC(=O)c1cccs1)Nc1nc2ccccc2s1	0.06% (inactive)
Nc1nc(SCC(=O)Nc2ccc(Cl)cc2C(F)(F)F)n[nH]1	0.01% (inactive)
COc1ccc2c(CC(=O)OCC(=O)NC(N)=O)coc2c1	1.14% (inactive)
O=C(Nc1cccc(O)c1)c1ccc(C(=O)c2ccccc2)o1	15.8% (active)
CC(Oc1cccc(Cl)c1)C(=O)NC1CC(C)(C)NC(C)(C)C1 (stereo unspecified)	-0.86% (inactive)
